What was measured:
Experiment in all cases: log2 ratio of Biotin-Ahx-Ub-VS probe labelling (fragment/DMSO); higher = less target engagement (more negative = stronger competition), active = hit call of the paper (q ≤ 0.05, log2 ratio ≤ -1)
Conditions in all cases: compound concentration: 200 uM; treatment time: 3 h
USP34 = USP34 (UniProt Q70CQ2)
Outline: (§1)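 HEK293T lysate, 495 µg per sample in Tris/CHAPS/IGEPAL buffer with protease inhibitors, was treated in triplicate with fragment at 200 µM or vehicle for 3 h and then with Biotin-Ahx-Ub-VS at 0.5 µM final for 1 h. Labelled DUBs were NeutrAvidin-enriched, digested with LysC and trypsin, and run by diaPASEF LC-MS/MS. Spectronaut label-free quantities were global-median-normalised, and values are average log2 fragment/vehicle ratios by unpaired t-test on proteins with ≥2 unique peptides.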

USP36 = target: T1, USP36 (UniProt Q9P275)
T1 sequence (whole entry): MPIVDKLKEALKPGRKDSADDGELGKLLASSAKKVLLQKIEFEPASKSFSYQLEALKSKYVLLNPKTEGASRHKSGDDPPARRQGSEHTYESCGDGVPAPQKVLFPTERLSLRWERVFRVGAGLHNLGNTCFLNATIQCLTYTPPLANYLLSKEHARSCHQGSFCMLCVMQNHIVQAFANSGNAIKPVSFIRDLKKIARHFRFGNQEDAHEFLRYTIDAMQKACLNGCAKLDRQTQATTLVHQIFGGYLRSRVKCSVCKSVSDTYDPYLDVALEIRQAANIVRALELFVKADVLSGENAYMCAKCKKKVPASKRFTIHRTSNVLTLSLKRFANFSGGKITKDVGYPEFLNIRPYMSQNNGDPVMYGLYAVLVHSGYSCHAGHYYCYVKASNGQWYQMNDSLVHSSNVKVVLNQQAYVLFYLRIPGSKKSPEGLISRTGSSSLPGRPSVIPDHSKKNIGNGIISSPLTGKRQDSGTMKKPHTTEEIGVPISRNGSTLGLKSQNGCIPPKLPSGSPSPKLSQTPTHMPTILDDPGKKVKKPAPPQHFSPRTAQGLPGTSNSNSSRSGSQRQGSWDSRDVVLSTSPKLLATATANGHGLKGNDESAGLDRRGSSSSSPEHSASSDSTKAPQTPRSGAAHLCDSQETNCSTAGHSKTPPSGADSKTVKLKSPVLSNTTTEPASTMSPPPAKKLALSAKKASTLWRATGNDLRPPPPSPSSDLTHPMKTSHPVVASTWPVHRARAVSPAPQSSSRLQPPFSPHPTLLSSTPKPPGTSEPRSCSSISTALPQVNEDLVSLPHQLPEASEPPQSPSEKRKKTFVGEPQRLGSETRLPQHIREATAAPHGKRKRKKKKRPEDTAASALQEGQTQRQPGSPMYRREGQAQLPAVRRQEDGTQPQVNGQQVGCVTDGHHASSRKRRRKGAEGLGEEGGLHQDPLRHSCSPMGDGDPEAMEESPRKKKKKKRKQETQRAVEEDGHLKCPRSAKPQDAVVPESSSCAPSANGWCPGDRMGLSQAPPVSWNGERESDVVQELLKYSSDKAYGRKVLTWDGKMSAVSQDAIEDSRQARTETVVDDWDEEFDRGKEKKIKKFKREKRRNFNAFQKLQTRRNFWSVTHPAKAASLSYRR
Outline: as §1

USP38 = target: T2, USP38 (UniProt Q8NB14)
T2 sequence (whole entry): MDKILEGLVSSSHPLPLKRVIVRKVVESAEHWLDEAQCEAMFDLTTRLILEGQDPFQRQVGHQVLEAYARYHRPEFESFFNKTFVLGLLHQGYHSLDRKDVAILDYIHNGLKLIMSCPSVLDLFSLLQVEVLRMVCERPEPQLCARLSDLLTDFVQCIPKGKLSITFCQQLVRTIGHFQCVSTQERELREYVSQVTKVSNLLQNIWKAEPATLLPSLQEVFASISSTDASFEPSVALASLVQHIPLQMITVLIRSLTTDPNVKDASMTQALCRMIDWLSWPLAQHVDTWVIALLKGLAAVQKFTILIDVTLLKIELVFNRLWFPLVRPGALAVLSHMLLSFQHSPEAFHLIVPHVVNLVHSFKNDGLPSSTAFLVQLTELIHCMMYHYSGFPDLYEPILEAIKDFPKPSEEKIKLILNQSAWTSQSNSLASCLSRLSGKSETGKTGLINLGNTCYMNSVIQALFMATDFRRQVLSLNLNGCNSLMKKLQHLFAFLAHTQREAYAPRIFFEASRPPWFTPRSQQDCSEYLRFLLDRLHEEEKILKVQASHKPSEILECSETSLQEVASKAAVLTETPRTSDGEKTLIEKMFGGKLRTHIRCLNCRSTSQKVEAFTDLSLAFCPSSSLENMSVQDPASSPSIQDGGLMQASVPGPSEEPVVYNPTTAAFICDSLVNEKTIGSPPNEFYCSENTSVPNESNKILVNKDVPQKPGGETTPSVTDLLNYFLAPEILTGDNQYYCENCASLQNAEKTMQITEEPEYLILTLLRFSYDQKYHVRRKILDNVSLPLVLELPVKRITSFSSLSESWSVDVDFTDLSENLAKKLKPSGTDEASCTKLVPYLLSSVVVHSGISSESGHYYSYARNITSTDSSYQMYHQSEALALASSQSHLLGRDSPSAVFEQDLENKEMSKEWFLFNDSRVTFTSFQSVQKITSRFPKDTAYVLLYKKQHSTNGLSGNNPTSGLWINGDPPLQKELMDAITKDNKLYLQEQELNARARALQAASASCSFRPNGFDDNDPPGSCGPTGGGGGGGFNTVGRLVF
Outline: as §1

USP39 = target: T3, USP39 (UniProt Q53GS9)
T3 sequence (whole entry): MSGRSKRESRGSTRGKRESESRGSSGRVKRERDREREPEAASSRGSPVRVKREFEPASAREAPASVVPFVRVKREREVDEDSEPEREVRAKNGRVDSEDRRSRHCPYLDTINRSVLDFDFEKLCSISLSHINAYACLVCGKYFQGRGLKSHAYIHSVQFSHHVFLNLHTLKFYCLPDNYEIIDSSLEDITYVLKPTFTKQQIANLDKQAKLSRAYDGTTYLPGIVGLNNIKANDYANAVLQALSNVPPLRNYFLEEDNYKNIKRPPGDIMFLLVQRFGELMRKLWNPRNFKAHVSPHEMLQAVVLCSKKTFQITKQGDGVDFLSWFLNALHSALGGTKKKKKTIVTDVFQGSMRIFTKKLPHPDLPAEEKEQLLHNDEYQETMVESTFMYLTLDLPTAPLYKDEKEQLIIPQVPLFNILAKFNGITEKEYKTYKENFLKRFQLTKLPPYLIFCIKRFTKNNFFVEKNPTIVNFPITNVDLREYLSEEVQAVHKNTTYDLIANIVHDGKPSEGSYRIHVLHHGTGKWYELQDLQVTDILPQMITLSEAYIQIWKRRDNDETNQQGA
Outline: as §1

USP4 = target: T4, USP4 (UniProt Q13107)
T4 sequence (whole entry): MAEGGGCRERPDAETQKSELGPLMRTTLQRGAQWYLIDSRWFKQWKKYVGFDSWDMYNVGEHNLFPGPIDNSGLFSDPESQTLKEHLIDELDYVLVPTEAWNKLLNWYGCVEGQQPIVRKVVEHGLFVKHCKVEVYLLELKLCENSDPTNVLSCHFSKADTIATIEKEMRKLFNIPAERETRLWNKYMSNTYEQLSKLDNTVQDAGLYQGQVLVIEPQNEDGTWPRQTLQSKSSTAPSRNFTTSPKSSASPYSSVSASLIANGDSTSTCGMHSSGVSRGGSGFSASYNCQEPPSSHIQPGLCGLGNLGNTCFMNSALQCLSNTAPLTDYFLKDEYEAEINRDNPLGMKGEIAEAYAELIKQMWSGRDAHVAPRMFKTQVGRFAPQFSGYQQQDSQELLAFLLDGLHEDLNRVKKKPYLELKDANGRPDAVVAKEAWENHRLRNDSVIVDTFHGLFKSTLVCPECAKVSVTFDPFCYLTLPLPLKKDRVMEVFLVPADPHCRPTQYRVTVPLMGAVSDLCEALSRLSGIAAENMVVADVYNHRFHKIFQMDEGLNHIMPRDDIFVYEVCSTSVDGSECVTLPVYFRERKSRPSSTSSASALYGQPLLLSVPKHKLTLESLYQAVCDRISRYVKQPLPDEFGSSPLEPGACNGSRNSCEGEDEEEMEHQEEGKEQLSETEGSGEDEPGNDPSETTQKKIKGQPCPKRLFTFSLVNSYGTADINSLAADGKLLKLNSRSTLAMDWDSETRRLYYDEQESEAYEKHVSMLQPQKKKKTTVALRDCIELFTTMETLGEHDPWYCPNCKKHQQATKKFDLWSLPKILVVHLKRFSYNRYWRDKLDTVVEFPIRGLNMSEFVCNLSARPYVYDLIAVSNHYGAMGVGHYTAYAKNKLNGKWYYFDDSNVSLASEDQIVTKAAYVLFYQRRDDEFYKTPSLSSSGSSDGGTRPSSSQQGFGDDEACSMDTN
Outline: as §1

Measured: log2 ratio of Biotin-Ahx-Ub-VS probe labelling

Chain of USP34 (Q70CQ2 whole entry, the tested form may be a part): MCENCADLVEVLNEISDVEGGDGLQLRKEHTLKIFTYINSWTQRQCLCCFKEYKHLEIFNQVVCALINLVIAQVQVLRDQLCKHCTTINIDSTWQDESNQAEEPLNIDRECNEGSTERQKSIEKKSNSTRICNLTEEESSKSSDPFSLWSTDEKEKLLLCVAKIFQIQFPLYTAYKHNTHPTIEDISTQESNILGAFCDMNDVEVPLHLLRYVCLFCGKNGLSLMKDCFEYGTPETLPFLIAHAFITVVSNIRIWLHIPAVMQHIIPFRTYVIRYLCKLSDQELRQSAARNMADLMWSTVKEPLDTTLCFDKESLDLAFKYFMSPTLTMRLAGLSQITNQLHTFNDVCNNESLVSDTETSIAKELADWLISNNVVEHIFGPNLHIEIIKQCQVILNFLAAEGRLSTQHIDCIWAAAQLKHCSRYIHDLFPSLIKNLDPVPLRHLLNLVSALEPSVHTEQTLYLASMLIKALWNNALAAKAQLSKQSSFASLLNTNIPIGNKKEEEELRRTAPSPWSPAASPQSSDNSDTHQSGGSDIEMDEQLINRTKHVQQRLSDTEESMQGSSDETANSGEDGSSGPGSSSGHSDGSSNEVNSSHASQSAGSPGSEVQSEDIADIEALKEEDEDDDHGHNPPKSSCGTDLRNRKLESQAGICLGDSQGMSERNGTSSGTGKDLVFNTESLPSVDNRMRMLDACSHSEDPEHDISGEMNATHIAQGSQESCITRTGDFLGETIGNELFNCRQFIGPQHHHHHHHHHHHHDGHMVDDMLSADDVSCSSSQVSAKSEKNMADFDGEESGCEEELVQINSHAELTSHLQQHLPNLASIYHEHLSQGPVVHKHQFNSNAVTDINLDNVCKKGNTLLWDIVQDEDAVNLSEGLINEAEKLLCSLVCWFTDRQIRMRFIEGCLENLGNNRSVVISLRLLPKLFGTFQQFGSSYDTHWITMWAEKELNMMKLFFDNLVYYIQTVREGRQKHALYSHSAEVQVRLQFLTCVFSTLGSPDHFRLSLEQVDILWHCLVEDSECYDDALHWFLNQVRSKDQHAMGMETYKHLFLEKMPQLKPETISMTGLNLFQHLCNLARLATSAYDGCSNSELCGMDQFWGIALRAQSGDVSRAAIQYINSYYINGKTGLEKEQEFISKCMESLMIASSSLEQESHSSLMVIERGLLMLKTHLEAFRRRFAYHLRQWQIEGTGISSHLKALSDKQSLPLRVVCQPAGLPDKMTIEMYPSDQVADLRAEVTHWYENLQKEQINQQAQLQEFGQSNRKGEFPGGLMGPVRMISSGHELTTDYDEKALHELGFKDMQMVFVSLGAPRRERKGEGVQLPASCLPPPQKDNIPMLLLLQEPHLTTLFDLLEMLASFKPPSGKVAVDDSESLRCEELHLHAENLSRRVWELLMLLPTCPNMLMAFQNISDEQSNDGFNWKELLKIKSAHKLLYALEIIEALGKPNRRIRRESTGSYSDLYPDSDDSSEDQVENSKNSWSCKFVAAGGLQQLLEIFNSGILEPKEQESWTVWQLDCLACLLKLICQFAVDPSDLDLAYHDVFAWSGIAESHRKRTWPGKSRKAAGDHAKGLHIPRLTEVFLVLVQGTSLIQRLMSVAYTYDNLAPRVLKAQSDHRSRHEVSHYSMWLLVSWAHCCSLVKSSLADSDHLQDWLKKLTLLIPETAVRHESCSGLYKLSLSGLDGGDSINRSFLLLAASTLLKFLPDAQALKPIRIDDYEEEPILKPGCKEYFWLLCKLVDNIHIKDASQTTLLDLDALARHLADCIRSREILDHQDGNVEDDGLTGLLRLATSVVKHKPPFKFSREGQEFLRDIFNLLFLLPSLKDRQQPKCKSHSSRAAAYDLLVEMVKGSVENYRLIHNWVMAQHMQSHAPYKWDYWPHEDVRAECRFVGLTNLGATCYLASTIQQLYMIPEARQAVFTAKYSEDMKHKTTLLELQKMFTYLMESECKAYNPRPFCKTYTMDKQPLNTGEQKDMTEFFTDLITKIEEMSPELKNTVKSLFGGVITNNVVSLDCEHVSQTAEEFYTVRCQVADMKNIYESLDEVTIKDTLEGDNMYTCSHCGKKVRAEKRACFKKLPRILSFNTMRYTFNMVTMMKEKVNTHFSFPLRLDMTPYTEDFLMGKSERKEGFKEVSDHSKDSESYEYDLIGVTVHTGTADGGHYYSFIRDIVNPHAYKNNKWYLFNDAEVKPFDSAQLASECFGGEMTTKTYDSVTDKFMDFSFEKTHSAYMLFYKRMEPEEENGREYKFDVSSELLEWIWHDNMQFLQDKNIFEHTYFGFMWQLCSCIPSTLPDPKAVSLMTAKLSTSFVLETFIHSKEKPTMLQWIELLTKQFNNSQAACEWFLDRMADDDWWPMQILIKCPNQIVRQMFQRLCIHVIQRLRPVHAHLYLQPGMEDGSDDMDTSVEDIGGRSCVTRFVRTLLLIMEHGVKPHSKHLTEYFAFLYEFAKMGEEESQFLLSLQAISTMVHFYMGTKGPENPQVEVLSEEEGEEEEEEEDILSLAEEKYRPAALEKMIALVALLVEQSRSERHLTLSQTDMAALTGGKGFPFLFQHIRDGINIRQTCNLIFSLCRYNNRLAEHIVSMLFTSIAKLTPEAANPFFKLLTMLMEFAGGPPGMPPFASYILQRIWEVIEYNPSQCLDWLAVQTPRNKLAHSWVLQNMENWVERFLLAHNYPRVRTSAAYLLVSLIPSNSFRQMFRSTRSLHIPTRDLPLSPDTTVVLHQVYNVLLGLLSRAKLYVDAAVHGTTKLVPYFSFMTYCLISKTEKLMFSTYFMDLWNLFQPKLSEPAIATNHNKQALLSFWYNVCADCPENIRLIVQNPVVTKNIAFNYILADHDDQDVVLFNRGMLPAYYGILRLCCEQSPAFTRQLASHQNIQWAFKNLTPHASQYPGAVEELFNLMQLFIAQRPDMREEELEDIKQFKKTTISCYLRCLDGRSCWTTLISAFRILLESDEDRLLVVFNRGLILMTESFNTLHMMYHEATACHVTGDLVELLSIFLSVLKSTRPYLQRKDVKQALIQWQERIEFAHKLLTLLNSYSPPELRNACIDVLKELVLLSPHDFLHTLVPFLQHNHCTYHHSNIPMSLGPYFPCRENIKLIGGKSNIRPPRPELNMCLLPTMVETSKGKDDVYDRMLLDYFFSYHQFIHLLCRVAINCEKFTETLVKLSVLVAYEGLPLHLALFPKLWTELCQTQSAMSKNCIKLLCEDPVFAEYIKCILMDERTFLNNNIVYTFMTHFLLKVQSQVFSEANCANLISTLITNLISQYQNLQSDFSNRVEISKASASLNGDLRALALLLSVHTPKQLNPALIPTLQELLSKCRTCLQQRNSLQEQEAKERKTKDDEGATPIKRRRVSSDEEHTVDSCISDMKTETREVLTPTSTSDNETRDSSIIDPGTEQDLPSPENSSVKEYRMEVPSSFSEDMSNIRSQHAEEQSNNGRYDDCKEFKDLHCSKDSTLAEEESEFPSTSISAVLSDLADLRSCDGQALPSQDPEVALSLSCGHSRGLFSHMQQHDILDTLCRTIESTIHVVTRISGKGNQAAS

Cc1ccc2nnc(CNC(=O)CCl)n2c1
inactive: USP34 -0.0797 | USP36 -0.0909 | USP38 -0.0516 | USP39 -0.108 | USP4 0.17

From the supplement of paper PMC11732987, “Enantioselective OTUD7B fragment discovery through chemoproteomics screening and high-throughput optimisation” (Communications Chemistry, 2025)
